Source: paper PMC11006913

How the values were obtained:
Experiment in all cases: PBM; 200 nM protein, PBS
Conditions in all cases: dsDNA, one strand shown
HOXB9 [1] = molecular target: HOXB9 (Homo sapiens, UniProt P17482 171-250, T197M)
HOXB9 [2] = molecular target: HOXB9 (Homo sapiens, UniProt P17482 171-250)
HOXB9 [3] = molecular target: HOXB9 (Homo sapiens, UniProt P17482 171-250, R186Q)
HOXB6 = HOXB6 (Homo sapiens, UniProt P17509 132-218, K202E)
ALX3 [4] = molecular target: ALX3 (Homo sapiens, UniProt O95076 139-225, N203Q)
Chain of ALX3 (Homo sapiens, UniProt O95076 139-225, N203Q) (O95076 139-225 N203Q): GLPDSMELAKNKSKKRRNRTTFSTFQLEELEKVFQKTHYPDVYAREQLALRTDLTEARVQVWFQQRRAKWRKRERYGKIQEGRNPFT

ALX3 [5] = molecular target: ALX3 (Homo sapiens, UniProt O95076 139-225, N203S)
Chain of ALX3 (Homo sapiens, UniProt O95076 139-225, N203S) (O95076 139-225 N203S): as the sequence (O95076 139-225 N203Q) above, with Q65S counted along it

HOXC9 = HOXC9 (Homo sapiens, UniProt P31274 178-260, R222W)
Chain of HOXC9 (P31274 178-260 R222W): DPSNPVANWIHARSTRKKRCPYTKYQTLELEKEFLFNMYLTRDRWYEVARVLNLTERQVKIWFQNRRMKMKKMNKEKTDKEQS

Chain of HOXB6 (P17509 132-218 K202E): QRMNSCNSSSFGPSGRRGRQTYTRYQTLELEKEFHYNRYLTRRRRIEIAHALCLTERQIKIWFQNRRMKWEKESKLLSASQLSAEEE
Chain of HOXB9 (Homo sapiens, UniProt P17482 171-250, R186Q) (P17482 171-250 R186Q): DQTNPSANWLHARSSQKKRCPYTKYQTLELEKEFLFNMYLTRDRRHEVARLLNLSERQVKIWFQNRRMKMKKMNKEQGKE
Chain of HOXB9 (Homo sapiens, UniProt P17482 171-250) (P17482 171-250): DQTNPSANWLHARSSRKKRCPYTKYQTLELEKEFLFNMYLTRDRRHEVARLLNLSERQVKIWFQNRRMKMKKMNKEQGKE
Chain of HOXB9 (Homo sapiens, UniProt P17482 171-250, T197M) (P17482 171-250 T197M): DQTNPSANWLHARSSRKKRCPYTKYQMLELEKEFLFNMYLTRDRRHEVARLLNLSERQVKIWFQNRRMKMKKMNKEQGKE

| Sequence | binding signal (HOXB9 [1]) | binding signal (HOXB9 [2]) | binding signal (HOXB9 [3]) | binding signal (HOXB6) | binding signal (ALX3 [4]) | binding signal (ALX3 [5]) | binding signal (HOXC9) |
| --- | --- | --- | --- | --- | --- | --- | --- |
| CAGAAGCC | 8.6 upbm affinity estimate (log intensity, higher = more binding, comparable within an allelic series) | 8.72 upbm affinity estimate (log intensity, higher = more binding, comparable within an allelic series) | 8.73 upbm affinity estimate (log intensity, higher = more binding, comparable within an allelic series) |  |  |  |  |
| CTATAAAC | 9.58 upbm affinity estimate (log intensity, higher = more binding, comparable within an allelic series) | 11.5 upbm affinity estimate (log intensity, higher = more binding, comparable within an allelic series) | 11.2 upbm affinity estimate (log intensity, higher = more binding, comparable within an allelic series) |  |  |  |  |
| AATATAAT | 9.96 upbm affinity estimate (log intensity, higher = more binding, comparable within an allelic series) |  |  | 10 upbm affinity estimate (log intensity, higher = more binding, comparable within an allelic series) | 8.52 upbm affinity estimate (log intensity, higher = more binding, comparable within an allelic series) | 8.65 upbm affinity estimate (log intensity, higher = more binding, comparable within an allelic series) |  |
| GGCAGACC | 8.55 upbm affinity estimate (log intensity, higher = more binding, comparable within an allelic series) | 8.57 upbm affinity estimate (log intensity, higher = more binding, comparable within an allelic series) | 8.65 upbm affinity estimate (log intensity, higher = more binding, comparable within an allelic series) |  |  |  |  |
| ATTAAATA | 10.1 upbm affinity estimate (log intensity, higher = more binding, comparable within an allelic series) | 11.7 upbm affinity estimate (log intensity, higher = more binding, comparable within an allelic series) | 11.5 upbm affinity estimate (log intensity, higher = more binding, comparable within an allelic series) | 10 upbm affinity estimate (log intensity, higher = more binding, comparable within an allelic series) | 8.66 upbm affinity estimate (log intensity, higher = more binding, comparable within an allelic series) | 8.86 upbm affinity estimate (log intensity, higher = more binding, comparable within an allelic series) | 11.1 upbm affinity estimate (log intensity, higher = more binding, comparable within an allelic series) |
| ACATTAAA | 9.92 upbm affinity estimate (log intensity, higher = more binding, comparable within an allelic series) | 12 upbm affinity estimate (log intensity, higher = more binding, comparable within an allelic series) | 11.7 upbm affinity estimate (log intensity, higher = more binding, comparable within an allelic series) |  |  |  | 11 upbm affinity estimate (log intensity, higher = more binding, comparable within an allelic series) |
| ATAAATTA | 9.96 upbm affinity estimate (log intensity, higher = more binding, comparable within an allelic series) |  |  | 10 upbm affinity estimate (log intensity, higher = more binding, comparable within an allelic series) | 8.61 upbm affinity estimate (log intensity, higher = more binding, comparable within an allelic series) | 8.71 upbm affinity estimate (log intensity, higher = more binding, comparable within an allelic series) | 11 upbm affinity estimate (log intensity, higher = more binding, comparable within an allelic series) |
| GAGTCTCC | 8.54 upbm affinity estimate (log intensity, higher = more binding, comparable within an allelic series) | 8.49 upbm affinity estimate (log intensity, higher = more binding, comparable within an allelic series) | 8.45 upbm affinity estimate (log intensity, higher = more binding, comparable within an allelic series) |  |  |  |  |
| ATAAAATA | 9.86 upbm affinity estimate (log intensity, higher = more binding, comparable within an allelic series) | 11.8 upbm affinity estimate (log intensity, higher = more binding, comparable within an allelic series) | 11.4 upbm affinity estimate (log intensity, higher = more binding, comparable within an allelic series) |  |  |  | 11.3 upbm affinity estimate (log intensity, higher = more binding, comparable within an allelic series) |
| AATAAAAC | 9.76 upbm affinity estimate (log intensity, higher = more binding, comparable within an allelic series) | 11.8 upbm affinity estimate (log intensity, higher = more binding, comparable within an allelic series) | 11.5 upbm affinity estimate (log intensity, higher = more binding, comparable within an allelic series) |  |  |  | 11.2 upbm affinity estimate (log intensity, higher = more binding, comparable within an allelic series) |
| ATTAATAC | 10.1 upbm affinity estimate (log intensity, higher = more binding, comparable within an allelic series) |  |  | 10.1 upbm affinity estimate (log intensity, higher = more binding, comparable within an allelic series) |  |  |  |
| GCCGGAGC | 8.56 upbm affinity estimate (log intensity, higher = more binding, comparable within an allelic series) | 8.68 upbm affinity estimate (log intensity, higher = more binding, comparable within an allelic series) | 8.69 upbm affinity estimate (log intensity, higher = more binding, comparable within an allelic series) |  |  |  |  |
| CGTGAAGC | 8.57 upbm affinity estimate (log intensity, higher = more binding, comparable within an allelic series) | 8.56 upbm affinity estimate (log intensity, higher = more binding, comparable within an allelic series) | 8.45 upbm affinity estimate (log intensity, higher = more binding, comparable within an allelic series) | 9.08 upbm affinity estimate (log intensity, higher = more binding, comparable within an allelic series) |  |  |  |
| CCATAAAC | 9.33 upbm affinity estimate (log intensity, higher = more binding, comparable within an allelic series) | 11.8 upbm affinity estimate (log intensity, higher = more binding, comparable within an allelic series) | 11.5 upbm affinity estimate (log intensity, higher = more binding, comparable within an allelic series) |  |  |  | 10.8 upbm affinity estimate (log intensity, higher = more binding, comparable within an allelic series) |
| GCCTTCCC | 8.39 upbm affinity estimate (log intensity, higher = more binding, comparable within an allelic series) | 8.31 upbm affinity estimate (log intensity, higher = more binding, comparable within an allelic series) | 8.38 upbm affinity estimate (log intensity, higher = more binding, comparable within an allelic series) |  |  |  | 9.61 upbm affinity estimate (log intensity, higher = more binding, comparable within an allelic series) |
